Of roughly 7,900 targets only a part is listed; those with a hit were picked by preference. About 0.6% of all pairs of compound and target were hits.
What was measured:
Assay in all cases: log2 fold change, soluble protein after heating vs DMSO (PISA); higher = thermal stabilisation; K562 cells, 10 uM, 30 min; active = over 0.2 and 3.5 SD of the protein, either way, in both replicates (recomputed)
[1] = compound: NC(=O)Nc1cc(-c2cccc(F)c2)sc1C(=O)N[C@H]1CCCNC1
Method in brief: (§1)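 For each measurement, 10 μM compound was applied for 30 min to K562 cells at 2×10^6 cells/mL. Aliquots were heated for 3 min across 48°C-58°C, pooled, and extracted in PBS with 0.5% NP-40 at 4°C; the supernatant after 21,000xg for 90 min was soluble protein. This was quantified by TMTpro 16plex LC-MS/MS with channel sums equalised, and thermal stability was reported relative to control samples from duplicates, on a log2 fold-change scale.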

[2] = compound: NC(=O)c1cnc(N[C@@H]2CCCC[C@@H]2N)nc1Nc1cccc(-n2nccn2)c1
Method in brief: as §1

[3] = compound: NC1(c2ccc(-c3nc4ccn5c(=O)[nH]nc5c4cc3-c3ccccc3)cc2)CCC1
Method in brief: as §1

[4] = compound: NCC(=O)Nc1ccc(-n2nc(C(F)(F)F)cc2-c2ccc3c(ccc4ccccc43)c2)cc1
Method in brief: as §1

[5] = compound: Nc1ccccc1NC(=O)c1ccc(CNC(=O)OCc2cccnc2)cc1 [entinostat]
Method in brief: as §1

[6] = compound: O=C(CCCCCCC(=O)Nc1ccccc1)NO [vorinostat]
Method in brief: as §1

[7] = compound: O=C(CCCCCCNC(=O)c1cnc(N(c2ccccc2)c2ccccc2Cl)nc1)NO [citarinostat]
Method in brief: as §1

[8] = compound: O=C(O)c1ccc2c(c1)nc(Nc1cccc(Cl)c1)c1ccncc12 [silmitasertib]
Method in brief: as §1

[9] = compound: O=C1NC(=O)C(c2cnc3ccccn23)=C1c1cn2c3c(cc(F)cc13)CN(C(=O)N1CCCCC1)CC2
Method in brief: as §1

[10] = compound: c1cc(OCCN2CCCCC2)cc(-c2n[nH]c3ccc(-c4nnc[nH]4)cc23)c1
Method in brief: as §1

[11] = compound: c1cn2cc(-c3ccc4cn[nH]c4c3)nc(Nc3ccc(N4CCOCC4)cc3)c2n1 [entospletinib]
Method in brief: as §1

Measured: log2 fold change

ILF3 isoform 7 (UniProt Q12906)
inactive: [1] -0.056 | [2] 0.055 | [3] 0.17 | [4] 0.107 | [5] -0.083 | [6] -0.052 | [7] -0.053 | [8] 0.189 | [9] 0.32 | [10] -0.105 | [11] -0.034

LPIN3 isoform 2 (UniProt Q9BQK8)
inactive: [1] 0.014 | [2] -0.027 | [3] -0.044 | [4] 0.041 | [5] -0.006 | [6] 0.011 | [7] 0.001 | [8] -0.116 | [9] -0.054 | [10] -0.142 | [11] 0.08

LEMD2 (UniProt Q8NC56)
inactive: [1] 0.008 | [2] -0.139 | [3] -0.112 | [4] -0.157 | [5] 0.004 | [6] 0.04 | [7] 0.058 | [8] -0.044 | [9] -0.02 | [10] -0.046 | [11] -0.039

MIEF1 (UniProt L0R8F8)
inactive: [1] 0.085 | [2] 0.094 | [3] 0.047 | [4] 0.002 | [5] 0.007 | [6] -0.012 | [7] 0.039 | [8] -0.021 | [9] -0.063 | [10] -0.056 | [11] 0.023

MIEN1 (UniProt Q9BRT3)
inactive: [1] 0.045 | [2] 0.003 | [3] -0.013 | [4] 0.001 | [5] 0.016 | [6] -0.042 | [7] -0.007 | [8] 0.004 | [9] -0.131 | [10] 0.057 | [11] -0.01

IRF2BPL (UniProt Q9H1B7)
inactive: [1] 0.032 | [2] 0.011 | [3] 0.013 | [4] -0.004 | [5] -0.024 | [6] 0.007 | [7] -0.001 | [8] 0.027 | [10] -0.03 | [11] 0.001
active: [9] -0.218

LMF2 (UniProt Q9BU23)
inactive: [1] -0.008 | [2] -0.001 | [3] -0.057 | [4] -0.089 | [5] -0.006 | [6] 0.116 | [7] -0.068 | [8] 0.008 | [9] -0.016 | [10] 0.046 | [11] -0.019

MAP3K7 (UniProt O43318)
UniProt O43318, sequence (O43318 whole entry, looked up): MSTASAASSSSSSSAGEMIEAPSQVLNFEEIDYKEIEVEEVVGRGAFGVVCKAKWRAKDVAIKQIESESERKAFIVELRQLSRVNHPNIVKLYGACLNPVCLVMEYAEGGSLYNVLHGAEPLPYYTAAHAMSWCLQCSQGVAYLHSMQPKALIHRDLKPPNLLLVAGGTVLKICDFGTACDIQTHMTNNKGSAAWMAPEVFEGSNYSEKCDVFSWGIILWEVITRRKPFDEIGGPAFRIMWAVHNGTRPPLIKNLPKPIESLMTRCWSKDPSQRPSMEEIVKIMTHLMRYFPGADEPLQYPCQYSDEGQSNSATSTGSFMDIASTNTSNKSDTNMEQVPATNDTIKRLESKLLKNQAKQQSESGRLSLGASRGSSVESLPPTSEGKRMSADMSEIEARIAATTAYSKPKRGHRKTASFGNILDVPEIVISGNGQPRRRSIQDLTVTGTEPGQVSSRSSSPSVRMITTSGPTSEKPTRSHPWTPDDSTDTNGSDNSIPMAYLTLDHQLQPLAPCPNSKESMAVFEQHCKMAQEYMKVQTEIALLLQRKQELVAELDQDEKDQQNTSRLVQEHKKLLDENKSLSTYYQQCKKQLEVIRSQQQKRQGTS
inactive: [1] -0.162 | [2] 0.033 | [3] -0.141 | [4] -0.086 | [5] 0.035 | [6] 0.033 | [7] 0.063 | [8] 0.004 | [9] 0.091 | [10] -0.068 | [11] 0.055

MAGI1 (UniProt Q96QZ7)
inactive: [1] -0.069 | [2] -0.042 | [3] 0.003 | [4] -0.022 | [5] 0.019 | [6] 0.07 | [7] 0.022 | [8] 0.125 | [9] 0.035 | [10] -0.081 | [11] 0

MAP4 (UniProt P27816)
inactive: [1] 0.039 | [2] 0.002 | [3] 0.04 | [4] 0.025 | [5] -0.015 | [6] -0.013 | [7] -0.007 | [8] -0.018 | [9] 0.003 | [10] -0.014 | [11] -0.017

LDAH isoform 2 (UniProt Q9H6V9)
active: [3] 0.979
inactive: [1] -0.049 | [2] 0.018 | [4] -0.041 | [5] 0.014 | [6] -0.011 | [7] 0.061 | [8] 0.014 | [9] -0.16 | [10] -0.057 | [11] 0.016

LPIN1 isoform 7 (UniProt Q14693)
inactive: [1] -0.006 | [2] -0.011 | [3] -0.039 | [4] -0.03 | [5] -0.027 | [6] 0.136 | [7] 0.001 | [8] -0.139 | [9] -0.098 | [10] -0.048 | [11] -0.078

KIF3B (UniProt O15066)
inactive: [1] -0.016 | [2] -0.029 | [3] -0.091 | [4] -0.128 | [5] -0.016 | [6] -0.179 | [7] 0.053 | [8] -0.086 | [9] -0.112 | [10] 0.215 | [11] 0.23

IRAK4 (UniProt Q9NWZ3)
inactive: [2] -0.088 | [4] -0.008 | [5] 0.053 | [6] 0.05 | [7] 0.002 | [8] 0.027 | [9] -0.024 | [10] -0.019 | [11] 0.096
active: [1] 0.349 | [3] -0.281

LRPPRC (UniProt P42704)
inactive: [1] -0.249 | [2] -0.291 | [3] -0.676 | [4] -0.272 | [5] 0.479 | [6] 0.289 | [7] 0.203 | [8] 0.033 | [9] -0.383 | [10] -0.128 | [11] 0.245

MFN1 (UniProt Q8IWA4)
inactive: [1] -0.072 | [2] -0.171 | [3] -0.01 | [4] -0.224 | [5] 0.034 | [6] 0.021 | [7] 0.034 | [8] 0.102 | [9] -0.009 | [10] 0.02 | [11] -0.028

MAP3K20 (UniProt Q9NYL2)
UniProt Q9NYL2, sequence (Q9NYL2 whole entry, looked up): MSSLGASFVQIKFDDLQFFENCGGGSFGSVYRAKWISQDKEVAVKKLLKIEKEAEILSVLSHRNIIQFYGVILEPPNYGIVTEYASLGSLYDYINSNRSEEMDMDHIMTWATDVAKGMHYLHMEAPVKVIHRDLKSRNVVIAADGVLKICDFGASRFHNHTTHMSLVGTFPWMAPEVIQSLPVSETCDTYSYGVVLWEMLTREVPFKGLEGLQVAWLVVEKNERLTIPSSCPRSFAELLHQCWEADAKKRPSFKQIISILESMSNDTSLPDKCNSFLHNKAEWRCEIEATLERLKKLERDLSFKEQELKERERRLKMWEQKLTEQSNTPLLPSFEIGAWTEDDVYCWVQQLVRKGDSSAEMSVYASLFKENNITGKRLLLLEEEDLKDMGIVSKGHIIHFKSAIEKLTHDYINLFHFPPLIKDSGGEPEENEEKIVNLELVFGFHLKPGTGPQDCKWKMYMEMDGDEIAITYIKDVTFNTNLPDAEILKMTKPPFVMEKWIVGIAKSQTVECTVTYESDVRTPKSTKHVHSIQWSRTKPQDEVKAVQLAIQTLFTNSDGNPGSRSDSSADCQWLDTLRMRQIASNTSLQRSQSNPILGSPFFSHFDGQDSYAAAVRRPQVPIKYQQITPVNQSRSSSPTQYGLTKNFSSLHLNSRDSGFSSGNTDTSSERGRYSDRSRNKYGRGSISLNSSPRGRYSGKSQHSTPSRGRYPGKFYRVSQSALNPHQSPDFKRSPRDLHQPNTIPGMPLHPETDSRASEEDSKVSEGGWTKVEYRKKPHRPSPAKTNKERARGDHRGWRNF
inactive: [1] -0.008 | [2] 0.035 | [3] -0.012 | [4] -0.03 | [5] 0.019 | [6] 0 | [7] 0.002 | [8] 0.031 | [9] 0.026 | [10] -0.09 | [11] -0.007

KNTC1 (UniProt P50748)
inactive: [1] -0.037 | [2] -0.1 | [3] -0.193 | [4] -0.046 | [5] 0.049 | [6] 0.029 | [7] 0.037 | [8] 0.077 | [9] 0.013 | [10] -0.004 | [11] 0

MAGEA9 (UniProt P43362)
UniProt P43362, sequence (P43362 whole entry, looked up): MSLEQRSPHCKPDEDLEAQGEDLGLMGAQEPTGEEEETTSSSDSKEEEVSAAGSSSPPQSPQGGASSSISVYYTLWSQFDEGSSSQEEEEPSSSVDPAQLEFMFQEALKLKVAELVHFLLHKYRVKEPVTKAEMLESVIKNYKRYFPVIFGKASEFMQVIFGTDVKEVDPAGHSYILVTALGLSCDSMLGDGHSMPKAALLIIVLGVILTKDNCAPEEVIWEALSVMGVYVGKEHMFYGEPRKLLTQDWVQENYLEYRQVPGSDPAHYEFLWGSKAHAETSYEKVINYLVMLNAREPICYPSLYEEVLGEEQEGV
inactive: [1] -0.017 | [2] -0.027 | [3] -0.243 | [4] 0.033 | [5] 0 | [6] 0.132 | [7] 0.013 | [8] 0.052 | [9] -0.079 | [10] -0.106 | [11] 0.083

KSR1 (UniProt Q8IVT5)
UniProt Q8IVT5, sequence (Q8IVT5 whole entry, looked up): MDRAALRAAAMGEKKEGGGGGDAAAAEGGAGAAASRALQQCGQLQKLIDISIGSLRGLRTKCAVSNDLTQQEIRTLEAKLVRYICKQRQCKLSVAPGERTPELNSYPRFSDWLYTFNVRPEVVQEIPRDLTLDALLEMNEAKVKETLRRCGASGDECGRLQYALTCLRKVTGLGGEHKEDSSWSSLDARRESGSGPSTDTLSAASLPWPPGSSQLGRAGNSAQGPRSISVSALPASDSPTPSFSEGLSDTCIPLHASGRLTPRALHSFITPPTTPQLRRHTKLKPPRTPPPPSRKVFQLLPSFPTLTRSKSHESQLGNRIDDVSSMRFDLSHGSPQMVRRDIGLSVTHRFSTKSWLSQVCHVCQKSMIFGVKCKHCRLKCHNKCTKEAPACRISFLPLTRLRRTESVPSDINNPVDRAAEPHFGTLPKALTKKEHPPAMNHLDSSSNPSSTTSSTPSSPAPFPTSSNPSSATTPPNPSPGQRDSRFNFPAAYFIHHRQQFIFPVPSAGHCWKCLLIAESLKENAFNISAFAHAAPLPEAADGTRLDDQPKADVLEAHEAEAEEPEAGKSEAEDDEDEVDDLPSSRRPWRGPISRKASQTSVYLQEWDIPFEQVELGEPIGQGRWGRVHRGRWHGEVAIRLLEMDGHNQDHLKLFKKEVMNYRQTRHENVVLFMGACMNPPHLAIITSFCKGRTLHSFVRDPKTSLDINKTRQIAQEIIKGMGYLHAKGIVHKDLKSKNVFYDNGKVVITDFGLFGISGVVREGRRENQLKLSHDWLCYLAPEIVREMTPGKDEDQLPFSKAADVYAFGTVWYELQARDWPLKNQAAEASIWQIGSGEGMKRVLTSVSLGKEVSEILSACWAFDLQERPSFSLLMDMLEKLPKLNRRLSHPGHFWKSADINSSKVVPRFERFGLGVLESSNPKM
inactive: [1] -0.333 | [2] -0.049 | [3] 0.236 | [4] -0.111 | [5] 0.044 | [6] 0.013 | [7] 0.045 | [8] -0.279 | [9] -0.118 | [10] -0.193 | [11] 0.038

LARP1 (UniProt Q6PKG0)
inactive: [1] -0.064 | [2] 0.002 | [3] 0.051 | [4] -0.04 | [5] 0.02 | [6] 0.043 | [7] -0.025 | [8] 0.028 | [9] 0.113 | [10] -0.133 | [11] 0.028

LEO1 (UniProt Q8WVC0)
inactive: [1] 0.003 | [2] -0.06 | [3] -0.028 | [4] -0.11 | [5] 0.005 | [6] 0.088 | [7] 0.009 | [8] 0.068 | [9] -0.153 | [10] -0.055 | [11] -0.094

MEPCE (UniProt Q7L2J0)
UniProt Q7L2J0, sequence (Q7L2J0 whole entry, looked up): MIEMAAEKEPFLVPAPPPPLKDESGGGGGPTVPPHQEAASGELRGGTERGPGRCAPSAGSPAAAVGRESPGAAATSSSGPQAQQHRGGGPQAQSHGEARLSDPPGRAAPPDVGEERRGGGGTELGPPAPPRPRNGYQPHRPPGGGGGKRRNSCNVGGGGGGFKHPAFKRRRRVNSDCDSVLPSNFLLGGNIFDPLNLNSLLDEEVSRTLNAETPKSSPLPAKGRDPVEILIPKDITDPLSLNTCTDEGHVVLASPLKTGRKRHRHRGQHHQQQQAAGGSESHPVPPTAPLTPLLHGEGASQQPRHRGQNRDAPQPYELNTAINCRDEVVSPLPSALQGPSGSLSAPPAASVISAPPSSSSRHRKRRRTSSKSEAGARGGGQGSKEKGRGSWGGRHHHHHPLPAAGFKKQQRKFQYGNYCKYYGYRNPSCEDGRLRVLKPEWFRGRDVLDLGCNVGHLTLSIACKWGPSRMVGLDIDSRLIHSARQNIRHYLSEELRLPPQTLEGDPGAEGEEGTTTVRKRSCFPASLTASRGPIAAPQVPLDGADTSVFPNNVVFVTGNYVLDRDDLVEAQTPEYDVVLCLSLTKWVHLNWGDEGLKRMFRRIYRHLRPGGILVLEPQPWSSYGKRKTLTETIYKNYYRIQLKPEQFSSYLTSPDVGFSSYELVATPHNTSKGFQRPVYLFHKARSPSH
inactive: [1] -0.085 | [2] -0.152 | [3] -0.127 | [4] -0.004 | [5] 0.063 | [6] 0.107 | [7] 0.005 | [8] 0.02 | [9] -0.019 | [10] 0.026 | [11] 0.154

MAP2K7 isoform 4 (UniProt O14733)
inactive: [1] 0.008 | [2] -0.051 | [3] -0.078 | [4] -0.015 | [5] 0.015 | [6] 0.084 | [7] 0.041 | [8] -0.019 | [9] -0.052 | [10] -0.044 | [11] -0.009

MARCKSL1 (UniProt P49006)
inactive: [1] -0.02 | [2] 0.028 | [3] -0.01 | [4] 0.002 | [5] 0.075 | [6] -0.062 | [7] 0.162 | [8] -0.115 | [9] -0.035 | [10] 0.089 | [11] -0.005

KIF21A isoform 4 (UniProt Q7Z4S6)
UniProt Q7Z4S6, sequence (Q7Z4S6 whole entry, looked up): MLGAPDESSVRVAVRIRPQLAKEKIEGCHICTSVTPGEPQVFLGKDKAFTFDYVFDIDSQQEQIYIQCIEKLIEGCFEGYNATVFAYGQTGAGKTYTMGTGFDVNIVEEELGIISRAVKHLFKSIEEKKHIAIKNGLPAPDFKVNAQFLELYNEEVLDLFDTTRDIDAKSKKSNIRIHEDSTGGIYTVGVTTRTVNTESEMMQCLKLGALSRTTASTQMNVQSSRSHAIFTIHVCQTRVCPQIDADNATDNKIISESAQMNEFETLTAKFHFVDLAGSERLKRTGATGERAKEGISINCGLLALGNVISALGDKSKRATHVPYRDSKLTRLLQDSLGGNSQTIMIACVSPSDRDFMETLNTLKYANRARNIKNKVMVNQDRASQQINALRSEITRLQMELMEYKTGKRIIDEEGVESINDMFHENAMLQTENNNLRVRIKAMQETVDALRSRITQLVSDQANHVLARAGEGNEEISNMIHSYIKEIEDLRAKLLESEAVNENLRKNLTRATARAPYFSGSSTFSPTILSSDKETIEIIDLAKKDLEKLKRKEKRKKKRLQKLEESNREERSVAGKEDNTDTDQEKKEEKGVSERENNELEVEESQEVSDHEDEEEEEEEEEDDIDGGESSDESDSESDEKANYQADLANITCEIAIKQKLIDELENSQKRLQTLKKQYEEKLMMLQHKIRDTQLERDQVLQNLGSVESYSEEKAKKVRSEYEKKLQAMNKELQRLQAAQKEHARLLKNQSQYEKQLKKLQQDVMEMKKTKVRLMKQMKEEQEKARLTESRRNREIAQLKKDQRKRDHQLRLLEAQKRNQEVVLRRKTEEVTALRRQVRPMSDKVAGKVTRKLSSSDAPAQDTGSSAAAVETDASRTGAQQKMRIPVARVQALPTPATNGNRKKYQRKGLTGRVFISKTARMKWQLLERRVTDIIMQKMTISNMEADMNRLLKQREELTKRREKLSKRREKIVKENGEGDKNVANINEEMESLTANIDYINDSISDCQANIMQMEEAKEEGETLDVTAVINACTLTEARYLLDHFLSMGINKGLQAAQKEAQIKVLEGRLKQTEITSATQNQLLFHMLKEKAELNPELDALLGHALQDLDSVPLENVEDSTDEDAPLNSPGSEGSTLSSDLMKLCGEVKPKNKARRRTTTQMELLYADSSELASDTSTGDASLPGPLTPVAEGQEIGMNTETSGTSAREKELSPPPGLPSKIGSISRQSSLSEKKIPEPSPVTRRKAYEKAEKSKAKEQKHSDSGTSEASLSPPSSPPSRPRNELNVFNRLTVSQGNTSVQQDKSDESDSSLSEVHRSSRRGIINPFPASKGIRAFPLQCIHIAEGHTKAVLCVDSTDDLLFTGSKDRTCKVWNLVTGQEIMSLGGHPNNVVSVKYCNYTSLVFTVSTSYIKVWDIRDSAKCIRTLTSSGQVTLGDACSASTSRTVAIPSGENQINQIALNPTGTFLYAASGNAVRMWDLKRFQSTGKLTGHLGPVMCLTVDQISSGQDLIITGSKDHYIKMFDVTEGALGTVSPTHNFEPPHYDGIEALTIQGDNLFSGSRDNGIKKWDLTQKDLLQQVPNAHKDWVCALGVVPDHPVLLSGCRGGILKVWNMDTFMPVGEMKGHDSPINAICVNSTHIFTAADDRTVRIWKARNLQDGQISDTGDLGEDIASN
inactive: [1] -0.068 | [2] 0.055 | [3] -0.049 | [4] -0.093 | [5] 0.01 | [6] 0.012 | [7] 0.002 | [8] 0.033 | [9] 0.213 | [10] -0.087 | [11] 0.018

LTN1 isoform 3 (UniProt O94822)
inactive: [1] 0.024 | [2] -0.079 | [3] -0.125 | [4] -0.09 | [5] 0.056 | [6] 0.148 | [7] 0.048 | [8] 0.035 | [9] 0.037 | [10] -0.045 | [11] -0.001

Reference: the supplement of paper PMC10849652
